Reference: PubChem BioAssay AID1159580 (chemical genetic matrix, 2015)
“And” between values parts separate entries of the source, which are not always exact repeats. Equal values may be shown once. In all, about 5,500 compounds went through this assay and about 2,000 (36%) were called active. Inconclusive results (about 18%) are left out. Cut-off read from the data, not from the text of the source: active = normalized growth mostly below about 0.91 (no sharp cut-off); inconclusive = no clear call, values can overlap the other calls; inactive = mostly above about 0.92. The list shows a part of the results.

Experiment: chemical genetic growth profiling, strain panel (AID 1159580);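 note: tested at 20 µM; growth read once vehicle control cultures reached saturation at 30 °C; 1 = growth at the plate median or of vehicle wells; lower values mean less growth of the strain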
Conditions: S. cerevisiae deletion strains, growth OD

Measured: normalized growth

CCCCC1C(=O)N(c2ccccc2)N(c2ccc(O)cc2)C1=O (stereo not given)
inactive: locus YAL021C, strain ccr4, active compounds read low 1.02 | locus YAL026C, strain drs2, active compounds read low 0.998 | locus YAL030W, strain snc1, active compounds read low 1 | locus YBL061C, strain skt5, active compounds read low 0.999 | locus YBR009C, strain hhf1, active compounds read low 0.998 | locus YBR021W, strain FUR4, active compounds read low 0.995 | locus YBR023C, strain chs3, active compounds read low 1 | locus YBR171W, strain sec66, active compounds read low 1.01 | locus YBR229C, strain ROT2, active compounds read low 0.953 | locus YBR231C, strain swc5, active compounds read low 1 | locus YBR279W, strain paf1, active compounds read low 0.993 | locus YCL011C, strain gbp2, active compounds read low 1.01 | locus YCL016C, strain dcc1, active compounds read low 1.01 | locus YCL029C, strain bik1, active compounds read low 0.969 | locus YCL061C, strain MRC1, active compounds read low 1.01 | locus YCL069W, strain vba3, active compounds read low 1 | locus YCR088W, strain abp1, active compounds read low 1.01 | locus YDL005C, strain med2, active compounds read low 0.995 | locus YDL035C, strain GPR1, active compounds read low 0.972 | locus YDL040C, strain nat1, active compounds read low 0.997 | locus YDL074C, strain BRE1, active compounds read low 0.947 | locus YDL101C, strain DUN1, active compounds read low 0.98 | locus YDL134C, strain PPH21, active compounds read low 0.999 | locus YDL185W, strain tfp1, active compounds read low 0.974 | locus YDL192W, strain arf1, active compounds read low 0.984 | locus YDR001C, strain nth1, active compounds read low 0.995 | locus YDR069C, strain doa4, active compounds read low 0.988 | locus YDR101C, strain arx1, active compounds read low 1.01 | locus YDR137W, strain rgp1, active compounds read low 0.98 | locus YDR150W, strain NUM1, active compounds read low 0.979 | locus YDR159W, strain sac3, active compounds read low 1 | locus YDR162C, strain NBP2, active compounds read low 0.99 | locus YDR195W, strain ref2 0.987 | locus YDR297W, strain sur2, active compounds read low 1.01 | locus YDR318W, strain mcm21, active compounds read low 0.994 | locus YDR334W, strain swr1, active compounds read low 1.01 | locus YDR335W, strain msn5, active compounds read low 1.01 | locus YDR388W, active compounds read low 0.998 | locus YDR392W, strain spt3, active compounds read low 1.01 | locus YDR502C, strain sam2, active compounds read low 0.99 | locus YEL003W, strain gim4, active compounds read low 0.998 | locus YEL037C, strain rad23, active compounds read low 1 | locus YEL061C, strain CIN8 (second series), active compounds read low 1 | locus YEL061C, strain CIN8, active compounds read low 0.987 | locus YER015W, strain faa2, active compounds read low 0.996 | locus YER016W, strain bim1, active compounds read low 0.998 | locus YER110C, active compounds read low 0.965 | locus YER111C, strain swi4, active compounds read low 1 | locus YER155C, strain BEM2 (second series), active compounds read low 1.04 | locus YER155C, strain BEM2, active compounds read low 0.997 | locus YER167W, strain BCK2, active compounds read low 0.987 | locus YFR010W, strain ubp6, active compounds read low 1.01 | locus YGL078C, strain dbp3, active compounds read low 0.995 | locus YGL086W, strain mad1, active compounds read low 0.963 | locus YGL167C, strain pmr1, active compounds read low 1 | locus YGL173C, strain kem1, active compounds read low 0.983 | locus YGL227W, strain vid30, active compounds read low 1.01 | locus YGL240W, strain doc1, active compounds read low 1 | locus YGL248W, strain PDE1, active compounds read low 0.97 | locus YGL253W, strain hxk2, active compounds read low 1.01 | locus YGR135W, strain pre9, active compounds read low 0.988 | locus YGR229C, strain SMI1, active compounds read low 0.992 | locus YGR252W, strain gcn5, active compounds read low 0.893 | locus YHR013C, strain ard1, active compounds read low 1 | locus YHR027C, strain rpn1, active compounds read low 0.999 | locus YHR030C, strain SLT2, active compounds read low 0.999 and 0.974 | locus YHR079C, strain IRE1 (second series), active compounds read low 0.997 | locus YHR079C, strain IRE1, active compounds read low 0.973 | locus YHR094C, strain hxt1, active compounds read low 0.993 | locus YHR129C, strain ARP1, active compounds read low 0.982 | locus YHR142W, strain chs7, active compounds read low 1.01 | locus YHR200W, strain rpn10, active compounds read low 0.988 | locus YIL066C, strain RNR3, active compounds read low 0.976 | locus YIL073C, strain SPO22, active compounds read low 1.01 | locus YIL125W, strain kgd1, active compounds read low 0.985 | locus YIR030C, strain dcg1, active compounds read low 0.983 | locus YJL092W, strain hpr5, active compounds read low 1.01 | locus YJL095W, strain BCK1 (second series), active compounds read low 1.01 | locus YJL095W, strain BCK1, active compounds read low 1 and 0.992 | locus YJL115W, strain asf1, active compounds read low 1.01 | locus YJL129C, strain trk1, active compounds read low 0.997 | locus YJL134W, strain LCB3, active compounds read low 0.988 | locus YJL154C, strain vps35, active compounds read low 1 | locus YJL164C, strain tpk1, active compounds read low 0.994 | locus YJL166W, strain qcr8, active compounds read low 1.01 | locus YJL168C, strain set2, active compounds read low 0.994 | locus YJL187C, strain SWE1 (second series), active compounds read low 0.98 | locus YJL187C, strain SWE1, active compounds read low 1 | locus YJR043C, strain POL32, active compounds read low 0.999 | locus YJR066W, strain TOR1, active compounds read low 0.93
